# Results published in paper PMC7862700, “An all-to-all approach to the identification of sequence-specific readers for epigenetic DNA modifications on cytosine”.
# What was measured:
# Assay in all cases: DAPPL (digital affinity profiling via proximity ligation, sequencing); 10 mM Tris-HCl pH 7.5, 50 mM NaCl, 1 mM DTT, 4% glycerol, room temperature, 30 min; GST-TFs on glutathione beads, 16-mer random dsDNA library, 0.1% formaldehyde crosslink after washing; high values mean tight binding
# Details in all cases: protein: recombinant; tags: N-terminal GST; dsDNA, one strand shown
# FLI1 = target: T1, FLI1 (Homo sapiens, UniProt Q01543 1-452)
# T1 sequence: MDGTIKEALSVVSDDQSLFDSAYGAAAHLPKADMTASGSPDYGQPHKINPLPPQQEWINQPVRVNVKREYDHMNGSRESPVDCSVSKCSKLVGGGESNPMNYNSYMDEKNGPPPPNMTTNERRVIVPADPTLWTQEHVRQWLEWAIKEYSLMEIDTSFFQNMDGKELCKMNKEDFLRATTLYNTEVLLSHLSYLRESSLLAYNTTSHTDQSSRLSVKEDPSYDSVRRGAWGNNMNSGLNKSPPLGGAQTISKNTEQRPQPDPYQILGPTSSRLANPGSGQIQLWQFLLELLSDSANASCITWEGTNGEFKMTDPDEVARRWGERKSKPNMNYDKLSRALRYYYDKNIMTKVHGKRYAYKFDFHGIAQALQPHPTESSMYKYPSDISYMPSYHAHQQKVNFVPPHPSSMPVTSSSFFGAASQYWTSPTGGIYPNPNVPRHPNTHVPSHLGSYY
# In short: (§1)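 The binding signal reported is, for every hexamer, its read frequency for a factor over its read frequency for the tag-only sample. Reads came from pools of yeast-expressed, GST-fused human transcription factors on glutathione beads, barcoded with DNA and mixed with that sample, which were incubated with 200 nmole of a random double-stranded 16-mer DNA library in Tris/NaCl/DTT/glycerol buffer at room temperature for 30 min. After washing, the pools were crosslinked with 0.1% formaldehyde, proximity-ligated with BsaI/T4 ligase for 1 h at 37 °C, PCR-amplified and sequenced on an Illumina NextSeq500.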
# ELK1 = target: T2, ELK1 (Homo sapiens, UniProt P19419 1-428)
# T2 sequence: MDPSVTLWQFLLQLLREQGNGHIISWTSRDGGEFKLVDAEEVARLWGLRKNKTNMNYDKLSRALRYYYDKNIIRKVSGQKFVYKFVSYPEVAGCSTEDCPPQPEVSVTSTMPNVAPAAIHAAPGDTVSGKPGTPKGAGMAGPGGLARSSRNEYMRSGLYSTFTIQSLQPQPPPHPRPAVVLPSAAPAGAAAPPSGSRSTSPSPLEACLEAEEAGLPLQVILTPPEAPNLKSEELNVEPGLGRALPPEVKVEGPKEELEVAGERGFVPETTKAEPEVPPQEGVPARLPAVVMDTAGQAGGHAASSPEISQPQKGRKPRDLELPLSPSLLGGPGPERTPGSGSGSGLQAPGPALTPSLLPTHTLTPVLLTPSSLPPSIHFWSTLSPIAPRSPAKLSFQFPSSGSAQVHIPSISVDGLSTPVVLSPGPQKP
# In short: as §1
# GABPA = target: T3, GABPA (Homo sapiens, UniProt Q06546 1-454)
# T3 sequence: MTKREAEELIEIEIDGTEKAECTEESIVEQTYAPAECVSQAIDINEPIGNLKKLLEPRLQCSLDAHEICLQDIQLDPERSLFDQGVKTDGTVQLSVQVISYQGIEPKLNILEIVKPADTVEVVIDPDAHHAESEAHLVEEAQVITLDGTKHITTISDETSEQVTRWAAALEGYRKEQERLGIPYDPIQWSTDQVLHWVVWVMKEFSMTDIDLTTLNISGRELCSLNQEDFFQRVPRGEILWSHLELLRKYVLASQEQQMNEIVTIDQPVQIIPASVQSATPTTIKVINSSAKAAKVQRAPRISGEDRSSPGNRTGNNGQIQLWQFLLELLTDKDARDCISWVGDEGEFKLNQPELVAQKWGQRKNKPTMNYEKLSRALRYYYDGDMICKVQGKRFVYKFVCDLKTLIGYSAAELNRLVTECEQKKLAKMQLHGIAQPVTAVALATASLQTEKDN
# In short: as §1
# ERG = target: T4, ERG (Homo sapiens, UniProt P11308 1-479)
# T4 sequence: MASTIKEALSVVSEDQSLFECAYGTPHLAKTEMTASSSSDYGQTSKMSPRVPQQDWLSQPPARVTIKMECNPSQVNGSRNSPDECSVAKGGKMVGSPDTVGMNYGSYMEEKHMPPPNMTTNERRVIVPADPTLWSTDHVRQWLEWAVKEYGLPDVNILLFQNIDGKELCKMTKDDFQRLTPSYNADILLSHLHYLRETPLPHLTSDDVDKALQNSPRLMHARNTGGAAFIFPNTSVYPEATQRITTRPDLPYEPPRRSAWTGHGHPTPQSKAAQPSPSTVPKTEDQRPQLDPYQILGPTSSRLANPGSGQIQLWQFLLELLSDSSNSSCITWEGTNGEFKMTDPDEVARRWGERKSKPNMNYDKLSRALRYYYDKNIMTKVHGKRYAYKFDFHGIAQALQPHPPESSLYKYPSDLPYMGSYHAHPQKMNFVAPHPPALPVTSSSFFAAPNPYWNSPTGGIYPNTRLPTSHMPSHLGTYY
# In short: as §1
# ELF1 = ELF1 (Homo sapiens, UniProt P32519 1-619)
# ELF1, sequence (P32519 whole entry): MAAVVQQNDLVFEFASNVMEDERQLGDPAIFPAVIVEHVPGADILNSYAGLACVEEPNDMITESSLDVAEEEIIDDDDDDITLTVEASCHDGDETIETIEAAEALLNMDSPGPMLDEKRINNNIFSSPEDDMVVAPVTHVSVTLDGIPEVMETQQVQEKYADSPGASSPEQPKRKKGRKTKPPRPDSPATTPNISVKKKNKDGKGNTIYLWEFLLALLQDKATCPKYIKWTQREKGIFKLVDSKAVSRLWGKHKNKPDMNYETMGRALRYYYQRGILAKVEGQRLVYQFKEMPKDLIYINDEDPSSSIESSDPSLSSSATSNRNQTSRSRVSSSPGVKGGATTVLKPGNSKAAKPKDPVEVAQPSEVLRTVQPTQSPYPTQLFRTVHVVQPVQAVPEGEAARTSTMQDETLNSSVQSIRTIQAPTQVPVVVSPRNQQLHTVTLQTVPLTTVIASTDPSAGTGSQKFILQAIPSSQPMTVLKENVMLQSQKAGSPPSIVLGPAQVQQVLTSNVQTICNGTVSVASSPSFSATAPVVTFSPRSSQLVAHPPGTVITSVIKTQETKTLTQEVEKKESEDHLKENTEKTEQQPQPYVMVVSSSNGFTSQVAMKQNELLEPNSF
# In short: as §1
# EHF = target: T5, EHF (Homo sapiens, UniProt Q9NZC4 1-300)
# T5 sequence: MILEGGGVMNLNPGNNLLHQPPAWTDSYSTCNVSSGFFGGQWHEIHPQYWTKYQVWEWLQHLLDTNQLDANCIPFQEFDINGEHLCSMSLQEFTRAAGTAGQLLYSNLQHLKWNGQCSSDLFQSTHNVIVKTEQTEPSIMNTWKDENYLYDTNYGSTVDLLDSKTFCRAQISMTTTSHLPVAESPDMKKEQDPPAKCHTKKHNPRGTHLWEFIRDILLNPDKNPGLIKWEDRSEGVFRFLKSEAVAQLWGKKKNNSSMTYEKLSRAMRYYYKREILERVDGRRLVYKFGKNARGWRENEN
# In short: as §1
# SPI1 = SPI1 (Homo sapiens, UniProt P17947 1-270)
# In short: as §1
# SPIB = SPIB (Homo sapiens, UniProt Q01892 1-262)
# SPIB, sequence (Q01892 whole entry): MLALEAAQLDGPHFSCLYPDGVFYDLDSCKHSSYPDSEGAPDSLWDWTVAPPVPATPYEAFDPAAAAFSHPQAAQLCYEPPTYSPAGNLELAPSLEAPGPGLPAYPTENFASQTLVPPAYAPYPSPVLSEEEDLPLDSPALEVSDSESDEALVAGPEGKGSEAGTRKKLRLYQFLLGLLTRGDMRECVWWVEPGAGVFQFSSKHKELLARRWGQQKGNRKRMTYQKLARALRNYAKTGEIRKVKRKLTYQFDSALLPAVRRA
# In short: as §1
# ELK3 = target: T6, ELK3 (Homo sapiens, UniProt P41970 1-407)
# T6 sequence: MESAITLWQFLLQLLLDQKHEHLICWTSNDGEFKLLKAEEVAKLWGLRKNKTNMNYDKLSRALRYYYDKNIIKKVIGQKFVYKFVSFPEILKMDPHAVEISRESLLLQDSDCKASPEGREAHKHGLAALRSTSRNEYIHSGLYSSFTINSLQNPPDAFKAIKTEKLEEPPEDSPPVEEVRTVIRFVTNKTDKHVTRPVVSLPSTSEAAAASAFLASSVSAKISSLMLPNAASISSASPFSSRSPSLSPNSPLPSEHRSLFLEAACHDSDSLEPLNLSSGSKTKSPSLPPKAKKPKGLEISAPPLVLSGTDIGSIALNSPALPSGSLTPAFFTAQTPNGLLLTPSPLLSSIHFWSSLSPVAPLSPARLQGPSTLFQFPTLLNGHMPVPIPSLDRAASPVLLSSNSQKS
# In short: as §1
sequence,measurement,setting,value
ATGTAT,binding signal,FLI1,"1.34 fold enrichment (6-mer frequency, TF over GST control)"
same,binding signal,ELK1,"1.32 fold enrichment (6-mer frequency, TF over GST control)"
same,binding signal,GABPA,"1.27 fold enrichment (6-mer frequency, TF over GST control)"
same,binding signal,ERG,"1.35 fold enrichment (6-mer frequency, TF over GST control)"
same,binding signal,ELF1,"1.3 fold enrichment (6-mer frequency, TF over GST control)"
same,binding signal,EHF,"1.28 fold enrichment (6-mer frequency, TF over GST control)"
same,binding signal,SPI1,"1.28 fold enrichment (6-mer frequency, TF over GST control)"
same,binding signal,SPIB,"1.32 fold enrichment (6-mer frequency, TF over GST control)"
same,binding signal,ELK3,"1.36 fold enrichment (6-mer frequency, TF over GST control)"
